Assay results as given in PubChem BioAssay AID2546 (National Center for Advancing Translational Sciences (NCATS), 2010).
Screen size: about 310,000 compounds; about 11,000 (3.5%) were called active. Where a call stands in place of a potency, no number is given. Not shown: some 8% with an inconclusive outcome. The sample holds actives, similar compounds and a random draw of the others, so the mix is not that of the screen. Values without a mark were called inactive. Calls follow the shape of the dose curve; as a rule, active = well fitted inhibition curve with a large enough effect; inconclusive = small, poorly fitted or top-dose-only effect, or effect the other way; inactive = flat fitted curve, though single readings scatter.
Potency is read from the fitted curve at half-maximal effect.

Experiment: VP16 counterscreen qHTS for inhibitors of ROR gamma transcriptional activity;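 also: Gal4-VP16 expression switched on by copper sulfate through the metallothionein promoter; nearly all actives have a fitted effect of over 50% in size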
Details: Drosophila S2 Gal4-VP16 UAS-luciferase, luminescence, 20 h; series mostly up to 53.6 µM
For CN(CC1CCCO1)S(=O)(=O)c1ccc(C(=O)Nc2ccc(F)cc2)cc1 (stereo unspecified), the Potency was “inactive”. With O=C(Nc1cccnc1)c1cccc(S(=O)(=O)N2CCCC2)c1 the Potency was “inactive”. With Cc1cc(C(=O)N/N=C/c2cc([N+](=O)[O-])cc(C)c2O)n[nH]1 the Potency was 14.1 µM (active). With CC1(C)C(c2cccs2)=[N+]([O-])C2(CCCCC2=O)N1O (stereo unspecified) the Potency was “inactive”. For COc1ccc(CN2CN(C3CCCC3)CSC2=S)cc1, the Potency was 11.2 µM (active). In the case of COc1ccc(C)cc1N(C(=O)Cn1nnc(-c2ccc(C)o2)n1)C(C(=O)NC1CCCC1)c1ccncc1 (stereo unspecified), the Potency is reported as “inactive”. With CN(Cc1ccc(F)cc1Cl)S(=O)(=O)c1cccs1 the Potency was “inactive”. In the case of Cc1cccc(-n2ncc(C#N)c2-n2cccc2)c1, the Potency is reported as “inactive”. With COc1ccc(CCNC(=S)NC(=O)/C=C/c2ccc(C)cc2)cc1OC the Potency was 10 µM (active). In the case of COc1ccc(S(=O)(=O)N2CCOCC2)cc1C(=O)Nc1nc2ccccc2s1, the Potency is reported as “inactive”. For CC(NCC(=O)Nc1cc(Cl)cc(Cl)c1)c1ccccc1 (stereo unspecified), the Potency was “inactive”. With CC(NC(=O)C(=O)NN=C1CCC(C(C)(C)C)CC1)c1ccccc1 (stereo unspecified) the Potency was “inactive”. In the case of COCCNC(=S)N(CCc1c(C)[nH]c2ccc(C)cc12)Cc1cccnc1, the Potency is reported as “inactive”. With COc1cccc(C(=O)Nc2ccc(N3CCN(C(=O)c4ccco4)CC3)cc2)c1 the Potency was “inactive”. In the case of Cc1cccc(N(C)C(=O)CN2C(=O)COc3ccc(S(=O)(=O)N4CCCCCC4)cc32)c1, the Potency is reported as “inactive”. With O=C(c1cc(COc2ccc(F)cc2F)on1)N1CCOCC1 the Potency was “inactive”. In the case of O=C(Cc1c[nH]c2ccccc12)N/N=C/c1cccc(F)c1, the Potency is reported as “inactive”. In the case of Cc1ccc(C(=O)CNc2ccc(F)cc2)cc1, the Potency is reported as “inactive”. With C=CCNC(=S)NNc1ncnc2sc3c(c12)CC(C)(C)OC3 the Potency was 7.08 µM (active). For CC1CCN(CCCn2c(SCC(=O)NC3CCCC3)nc3ccccc3c2=O)CC1, the Potency was “inactive”. In the case of CCOC(=O)c1c(NC(=S)Nc2ccccc2)sc2c1CCN(C)C2, the Potency is reported as “inactive”. For Cc1ncoc1C(=O)N1CCCC(C(=O)c2ccc3c4c(cccc24)CC3)C1 (stereo unspecified), the Potency was “inactive”. In the case of O=C(COc1ccc2c3c(c(=O)oc2c1)CCCC3)NCC(O)c1ccccc1 (stereo unspecified), the Potency is reported as “inactive”. With COc1nc(-c2ccc(Cl)cc2)ccc1-c1noc(-c2cccs2)n1 the Potency was “inactive”. In the case of S=c1[nH]nc(-c2cc(-c3ccccc3)n[nH]2)n1/N=C/c1c2ccccc2cc2ccccc12, the Potency is reported as 6.31 µM (active). With O=c1[nH]c(N2CCN(Cc3ccc4c(c3)OCO4)CC2)nc2c1CCCC2 the Potency was “inactive”. With COc1ccc(CNC(=O)C(C)NCc2ccccc2Cl)cc1 (stereo unspecified) the Potency was “inactive”. For CC(C)=C(NC(=O)c1ccccc1)C(=O)N/N=C(\C)c1ccccc1O, the Potency was 2.51 µM (active). For COc1ccc(C(=O)CSc2nc(C)cc(C)n2)cc1[N+](=O)[O-], the Potency was “inactive”. With COc1ccc(Cc2nc(-c3ccccn3)no2)cc1OC the Potency was “inactive”. With COc1ccccc1N1CCN(S(=O)(=O)CCNC(=O)c2ccc(OC(C)C)cc2)CC1 the Potency was “inactive”. For Cc1ccc(S(=O)(=O)N2CCOCC2)cc1C(=O)NC(=S)N(Cc1ccccc1)C(C)C, the Potency was 3.98 µM (active). For NC(=O)CC(NC(=O)Cc1ccc(Br)cc1)c1ccc(NC2CC3CCC2C3)c([N+](=O)[O-])c1 (stereo unspecified), the Potency was “inactive”. With CSC(=S)N/N=C/c1c[nH]c2ccccc12 the Potency was 0.891 µM (active). With Cc1ccc(/C=N/NC(=O)CNC(=O)COc2ccccc2)o1 the Potency was “inactive”. With Cc1ccc(/C=N/NC(=O)Cn2nc(C)c(Br)c2C)o1 the Potency was “inactive”. With O=C(Nc1cccnc1)c1cc(Cl)ccc1Cl the Potency was “inactive”. In the case of Cc1nc2ccccc2cc1OCc1ccc(F)cc1, the Potency is reported as 6.31 µM (active). For CS(=O)(=O)N(CC(=O)N1CCOCC1)c1cccc(Cl)c1Cl, the Potency was “inactive”. In the case of COc1ccc(C(=O)N(C)CC(O)c2ccccc2)cc1OC1CCN(C(C)=O)CC1 (stereo unspecified), the Potency is reported as “inactive”. For Nc1ccc(Oc2ccc(Cl)cc2)cc1, the Potency was “inactive”. In the case of Cc1ccccc1CCNC(=O)C1CCC(=O)N(Cc2ccc(Cl)cc2)C1 (stereo unspecified), the Potency is reported as “inactive”. In the case of Cc1cccc(NC(=O)c2sc(-c3ccccc3)nc2-c2ccc([N+](=O)[O-])cc2)c1, the Potency is reported as “inactive”. For COc1ccc(CNS(=O)(=O)c2cc(-c3cc(C)no3)ccc2C(C)C)cc1, the Potency was “inactive”. In the case of Cc1ccc(C)c(OCc2cc(C(=O)N3CCN(c4cnccn4)CC3)no2)c1, the Potency is reported as “inactive”. CC1=NN(C(=O)c2ccc(Br)cc2)C(O)(c2ccccc2)C1 (stereo unspecified) showed an activity, negative = inhibition of -2.82% [at 10 µM]. For NC(=O)c1c(NC(=O)c2ccccc2)sc2c1CCCC2, the Potency was “inactive”. For CCn1c2ccccc2c2cc(NC(=O)CNC)ccc21, the Potency was “inactive”. In the case of Cc1cccc(N2CCN(S(=O)(=O)c3ccc(-c4cc(C)no4)s3)CC2C)c1 (stereo unspecified), the Potency is reported as “inactive”. In the case of NC(=O)C(=O)N/N=C/c1ccc([N+](=O)[O-])o1, the Potency is reported as 11.2 µM (active). For CCOC(=O)C(C)Sc1nc2ccccc2c(=O)n1CC1CCCCC1 (stereo unspecified), the Potency was “inactive”. In the case of Cc1cc(C)n(-c2nc(SCC(=O)N3CCCC3)c3c4c(sc3n2)CCCC4)n1, the Potency is reported as 10 µM (active). In the case of CCOC(=O)c1ccccc1NC(=O)CC1Nc2ccccc2NC1=O (stereo unspecified), the Potency is reported as “inactive”. With O=C(CNC(=O)OCc1ccccc1)NC1CCCCNC1=O (stereo unspecified) the Potency was “inactive”. With CCOc1ccccc1N=C1NC(=O)CS1 the Potency was “inactive”. With Cc1c(C)c(C)c(S(=O)(=O)NCCc2ccccn2)c(C)c1C the Potency was “inactive”. In the case of CCc1ccc(NC(=O)CS(=O)CC(=O)NCCCc2ccccc2)cc1 (stereo unspecified), the Potency is reported as “inactive”. In the case of CCOc1ccc(-c2n[nH]c(C)c2-c2ccccn2)c(O)c1, the Potency is reported as “inactive”. For COc1ccccc1Oc1nc(-c2cccnc2)nc2ccccc12, the Potency was “inactive”. With O=C(c1cccnc1)N1CCN(S(=O)(=O)c2cccs2)CC1 the Potency was “inactive”. For C=Cn1cc[n+](CC(=O)c2ccc(OC)c(OC)c2)c1, the Potency was “inactive”. With COc1ccccc1Cn1c(CO)nc2ccccc21 the Potency was “inactive”. In the case of COc1ccc(CCNC(=O)CCc2cn(C)c3ccccc23)c(OC)c1, the Potency is reported as “inactive”. With C/C(=N\NC(=O)c1ccc2ccccc2c1)c1cccnc1 the Potency was “inactive”. For Cc1ccc(S(=O)(=O)N(CC(=O)Nc2cccnc2)c2ccc(Br)cc2)cc1, the Potency was “inactive”. For O=c1c2cc([N+](=O)[O-])ccc2nc2n1CCC2, the Potency was “inactive”. For O=C(CN(c1cc(C(F)(F)F)ccc1Cl)S(=O)(=O)c1ccccc1)NCc1cccnc1, the Potency was “inactive”. With c1ccc(CSCCc2ccncc2)cc1 the Potency was “inactive”. For CN(C)C(=O)CCC(=O)N1CCCCC1C(=O)Nc1ccc(Oc2ccccc2F)cc1 (stereo unspecified), the Potency was “inactive”. For COc1ccc(C(=O)NC(=S)N2CCCCC2c2cccnc2)cc1OC (stereo unspecified), the Potency was 17.8 µM (active). In the case of COc1ccccc1NC(=O)c1ccc(N2CC3CC(C2)c2cccc(=O)n2C3)c(NC(=O)c2cccnc2)c1 (stereo unspecified), the Potency is reported as “inactive”. With O=C(Nc1sc2c(c1C(=O)O)CCC2)c1ccccc1F the Potency was “inactive”. In the case of CC(C)(c1ccccc1)c1ccc(OCCN2CCCC2)cc1, the Potency is reported as “inactive”. In the case of COc1ccc(OC)c(CNC(=O)Cn2nc(C)c3c(C)n(-c4ccc(C)cc4)nc3c2=O)c1, the Potency is reported as “inactive”. In the case of COc1cc(SC)ccc1C(=O)N(Cc1ccccc1)c1ccccc1, the Potency is reported as “inactive”. For COC(=O)[C@]1(S(=O)(=O)c2ccccc2)C[C@@H]2ON=C(c3ccc(OC)cc3)[C@@H]2C1, the Potency was “inactive”. For O=C(c1cc(C(=O)N2CCN(c3ccc(F)cc3)CC2)cc([N+](=O)[O-])c1)N1CCN(c2ccc(F)cc2)CC1, the Potency was “inactive”. With CC(C)C[C@H](NC(=O)C1CC(=O)N(c2ccc3c(c2)OCCO3)C1)C(=O)NC1CCCC1 (stereo partly specified) the Potency was “inactive”. For O=C(Nc1ccccc1)N1CCN(Cc2ccccc2)CC1, the Potency was “inactive”. With CC(C)(C)c1nnc(N/N=C/c2ccc(O)cc2)n(N)c1=O the Potency was 2.24 µM (active). For O=C1CSC(c2ccccc2)N1c1nc(-c2ccc(Cl)cc2Cl)cs1 (stereo unspecified), the Potency was “inactive”. For Cc1onc(-c2ccccc2)c1C(=O)N1CCN(S(=O)(=O)c2ccccc2C(F)(F)F)CC1, the Potency was “inactive”. In the case of COc1cnc(-c2ccccn2)nc1Oc1ccc(C(C)(C)C)cc1, the Potency is reported as 12.6 µM (active). With COc1ccc2cc(C(=O)NCC3CCCO3)[nH]c2c1 (stereo unspecified) the Potency was “inactive”. In the case of Cc1cccc(C)c1NC(=O)C(Cl)C(=O)c1ccccc1 (stereo unspecified), the Potency is reported as 22.4 µM (active). In the case of O=C(NNC(=S)Nc1ccccc1)c1cccc(S(=O)(=O)N2CCOCC2)c1, the Potency is reported as “inactive”.
